Laboratory results as given in the supplement of paper PMC10849652.
About 8,800 targets were measured; listed, in parts, are those with a hit and a random draw of the rest. About 0.5% of all pairs of compound and target were hits. Values without a mark were called inactive.

Experiments:
Assay in all cases: log2 fold change, soluble protein after heating vs DMSO (PISA); higher = thermal stabilisation; K562 lysate, 10 uM; active = over 0.2 and 3.5 SD of the protein, either way, in both replicates (recomputed)
[1] = compound: C=CC(=O)N1CCC[C@@H](n2nc(-c3ccc(Oc4ccccc4)cc3)c3c(N)ncnc32)C1 [ibrutinib]
How it was run: (§1)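 K562 pellets were dounce-homogenised in PBS pH 7.4 with 1 mM MgCl2, and the crude extract at 1 mg/mL protein was treated with 10 μM compound for 30 min. Aliquots were heated for 3 min across 48°C-58°C, pooled, and brought to 0.5% NP-40 at 4°C; soluble protein was the supernatant after 21,000xg for 90 min. Soluble protein was quantified by TMTpro 16plex LC-MS/MS with channel sums equalised, and reported as log2 fold change in thermal stability against DMSO controls, with values from duplicates.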

[2] = compound: CC(=O)c1cnc2ccc(-c3cc(Cl)c(O)c(Cl)c3)nc2c1N[C@H]1CC[C@H](CN(C)C)CC1
How it was run: as §1

[3] = compound: CC(C)(C)Cn1c(N)nc2ccc(-c3[nH]c(C(C)(C)C)nc3-c3ccc(F)cc3)nc21 [ralimetinib]
How it was run: as §1

[4] = compound: CC(C)(O)CC(=O)NCCn1ccc2ncnc(Nc3ccc(Oc4cccc(C(F)(F)F)c4)c(Cl)c3)c21
How it was run: as §1

[5] = compound: CC(C)C1=C2N=C(C=C(N2N=C1)NCC3=CC=CC=C3)NCCCCCCN
How it was run: as §1

[6] = compound: CC1=C(C(CC(=O)N1)C2=CC=C(C=C2)C(F)(F)F)C(=O)NC3=C(C=C4C(=C3)C=NN4)F
How it was run: as §1

[7] = compound: CC1=C(C2=C(C=C1)C(=O)C3=CC=CC=C3N2CCCN)C
How it was run: as §1

[8] = compound: CC1=C(C=C(C=C1)NC(=O)C2=CC(=CC=C2)C(C)(C)C#N)NC3=CC4=C(C=C3)N=CN(C4=O)C
How it was run: as §1

[9] = compound: CC1=C(C=C(C=C1)NC(=O)C2=CC(=CC=C2)N(C)C)NC(=O)C3=CC=C(C=C3)O
How it was run: as §1

[10] = compound: CC1=CC=C(C=C1)SC2=C3C=C(SC3=CN=C2)C(=O)N
How it was run: as §1

[11] = compound: CCCS(=O)(=O)Nc1ccc(F)c(C(=O)c2c[nH]c3ncc(-c4ccc(Cl)cc4)cc23)c1F [vemurafenib]
How it was run: as §1

[12] = compound: CCCS(=O)(=O)Nc1ccc(F)c(C(=O)c2c[nH]c3ncc(Cl)cc23)c1F
How it was run: as §1

[13] = compound: CCN(CCCOc1ccc2c(Nc3cc(CC(=O)Nc4cccc(F)c4)[nH]n3)ncnc2c1)CCOP(=O)(O)O [barasertib]
How it was run: as §1

[14] = compound: CC[C@@H]1C(=O)N(C)c2cnc(Nc3ccc(C(=O)NC4CCN(C)CC4)cc3OC)nc2N1C1CCCC1
How it was run: as §1

[15] = compound: CC[C@@H]1C(=O)N(C)c2cnc(Nc3ccc(C(=O)N[C@H]4CC[C@H](N5CCN(CC6CC6)CC5)CC4)cc3OC)nc2N1C(C)C [volasertib]
How it was run: as §1

[16] = compound: CCn1c(C(=O)N(C2CC2)C2CC2)cc2c3c(ncn3C)c(Nc3cc(C)n(C)n3)nc21
How it was run: as §1

[17] = compound: CCn1cc(-c2ccnc3[nH]c(-c4cccc(CN(C)C)c4)cc23)c(-c2ccc(NC(=O)N(C)C)cc2)n1
How it was run: as §1

[18] = compound: CN1CCC(CNc2ccc3ncc(-c4cccc(OC(F)(F)F)c4)n3n2)CC1
How it was run: as §1

[19] = compound: CN1CCN(CCOc2cc(OC3CCOCC3)c3c(Nc4c(Cl)ccc5c4OCO5)ncnc3c2)CC1 [saracatinib]
How it was run: as §1

[20] = compound: CN1CCN(c2nc(C3=C(c4c[nH]c5ccccc45)C(=O)NC3=O)c3ccccc3n2)CC1 [sotrastaurin]
How it was run: as §1

UniProt Q14534, sequence (Q14534 whole entry, looked up): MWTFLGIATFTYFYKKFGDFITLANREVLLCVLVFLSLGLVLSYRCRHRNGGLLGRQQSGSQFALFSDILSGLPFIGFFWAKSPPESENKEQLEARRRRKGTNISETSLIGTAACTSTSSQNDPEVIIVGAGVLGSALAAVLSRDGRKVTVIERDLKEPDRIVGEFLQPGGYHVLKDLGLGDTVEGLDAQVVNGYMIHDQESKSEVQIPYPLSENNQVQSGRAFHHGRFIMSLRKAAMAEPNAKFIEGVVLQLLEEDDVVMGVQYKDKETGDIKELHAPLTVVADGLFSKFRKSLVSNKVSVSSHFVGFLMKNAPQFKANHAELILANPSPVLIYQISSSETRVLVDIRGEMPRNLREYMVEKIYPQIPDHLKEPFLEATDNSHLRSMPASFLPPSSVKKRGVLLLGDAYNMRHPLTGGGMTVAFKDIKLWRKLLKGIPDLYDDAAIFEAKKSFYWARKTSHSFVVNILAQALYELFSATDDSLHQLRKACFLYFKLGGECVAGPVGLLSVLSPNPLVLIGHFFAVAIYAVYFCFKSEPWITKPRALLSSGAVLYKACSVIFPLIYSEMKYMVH
UniProt Q6NXT4, sequence (Q6NXT4 whole entry, looked up): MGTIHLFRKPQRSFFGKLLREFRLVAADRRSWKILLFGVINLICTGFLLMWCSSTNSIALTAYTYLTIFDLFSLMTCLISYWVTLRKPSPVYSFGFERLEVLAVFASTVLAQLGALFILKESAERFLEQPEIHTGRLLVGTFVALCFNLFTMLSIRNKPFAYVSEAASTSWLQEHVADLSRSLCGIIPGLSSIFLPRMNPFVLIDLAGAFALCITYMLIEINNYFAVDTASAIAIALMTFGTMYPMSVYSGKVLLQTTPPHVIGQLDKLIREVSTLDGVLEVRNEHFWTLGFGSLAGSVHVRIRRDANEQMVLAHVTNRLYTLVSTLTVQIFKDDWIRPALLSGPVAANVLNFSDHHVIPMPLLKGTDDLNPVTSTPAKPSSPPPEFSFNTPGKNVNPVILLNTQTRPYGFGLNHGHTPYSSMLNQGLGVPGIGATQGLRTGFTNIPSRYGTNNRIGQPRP
UniProt O00161, sequence (O00161 whole entry, looked up): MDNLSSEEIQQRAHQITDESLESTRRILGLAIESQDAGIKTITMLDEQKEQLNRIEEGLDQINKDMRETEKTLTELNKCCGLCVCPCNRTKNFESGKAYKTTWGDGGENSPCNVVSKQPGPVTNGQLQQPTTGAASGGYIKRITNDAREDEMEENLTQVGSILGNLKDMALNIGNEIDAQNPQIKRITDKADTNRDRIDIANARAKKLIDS
UniProt B2RUZ4, sequence (B2RUZ4 whole entry, looked up): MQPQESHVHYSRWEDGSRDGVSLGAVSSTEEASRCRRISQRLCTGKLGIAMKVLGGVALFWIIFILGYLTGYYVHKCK
UniProt P10124, sequence (P10124 whole entry, looked up): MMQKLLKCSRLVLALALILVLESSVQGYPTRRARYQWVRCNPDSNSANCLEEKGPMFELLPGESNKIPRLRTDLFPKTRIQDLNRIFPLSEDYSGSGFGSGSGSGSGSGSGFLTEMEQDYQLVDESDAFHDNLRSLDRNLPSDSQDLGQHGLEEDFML
UniProt P29353, sequence (P29353 whole entry, looked up): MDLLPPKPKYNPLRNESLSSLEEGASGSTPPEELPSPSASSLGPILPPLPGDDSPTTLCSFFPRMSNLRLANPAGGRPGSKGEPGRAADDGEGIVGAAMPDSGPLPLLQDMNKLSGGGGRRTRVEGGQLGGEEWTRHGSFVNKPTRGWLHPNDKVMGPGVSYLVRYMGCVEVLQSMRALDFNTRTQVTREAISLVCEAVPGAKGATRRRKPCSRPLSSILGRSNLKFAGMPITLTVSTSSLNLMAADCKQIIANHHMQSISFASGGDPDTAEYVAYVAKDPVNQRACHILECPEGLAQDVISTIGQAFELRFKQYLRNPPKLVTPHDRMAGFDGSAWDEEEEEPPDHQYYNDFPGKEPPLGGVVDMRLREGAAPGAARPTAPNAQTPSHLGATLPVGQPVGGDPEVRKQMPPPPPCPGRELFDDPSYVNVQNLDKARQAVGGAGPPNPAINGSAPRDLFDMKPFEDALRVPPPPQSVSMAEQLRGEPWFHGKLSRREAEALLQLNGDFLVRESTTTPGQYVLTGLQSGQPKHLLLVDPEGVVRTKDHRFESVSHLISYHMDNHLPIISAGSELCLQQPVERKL
UniProt P12931, sequence (P12931 whole entry, looked up): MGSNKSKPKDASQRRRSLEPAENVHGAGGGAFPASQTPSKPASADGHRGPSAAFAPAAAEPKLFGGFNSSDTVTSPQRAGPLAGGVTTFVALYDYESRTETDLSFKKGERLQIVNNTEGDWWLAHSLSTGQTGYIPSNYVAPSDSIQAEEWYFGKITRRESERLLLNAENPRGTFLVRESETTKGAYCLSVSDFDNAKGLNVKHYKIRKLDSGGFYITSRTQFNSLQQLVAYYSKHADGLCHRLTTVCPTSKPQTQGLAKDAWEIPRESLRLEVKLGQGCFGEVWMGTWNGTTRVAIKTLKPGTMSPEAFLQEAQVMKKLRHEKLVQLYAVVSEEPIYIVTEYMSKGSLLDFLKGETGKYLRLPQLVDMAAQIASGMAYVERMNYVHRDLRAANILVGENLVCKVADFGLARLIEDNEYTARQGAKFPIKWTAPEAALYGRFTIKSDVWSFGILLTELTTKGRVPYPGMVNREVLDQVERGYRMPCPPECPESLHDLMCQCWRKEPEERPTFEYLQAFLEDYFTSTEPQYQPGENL
UniProt Q86US8, sequence (Q86US8 whole entry, looked up): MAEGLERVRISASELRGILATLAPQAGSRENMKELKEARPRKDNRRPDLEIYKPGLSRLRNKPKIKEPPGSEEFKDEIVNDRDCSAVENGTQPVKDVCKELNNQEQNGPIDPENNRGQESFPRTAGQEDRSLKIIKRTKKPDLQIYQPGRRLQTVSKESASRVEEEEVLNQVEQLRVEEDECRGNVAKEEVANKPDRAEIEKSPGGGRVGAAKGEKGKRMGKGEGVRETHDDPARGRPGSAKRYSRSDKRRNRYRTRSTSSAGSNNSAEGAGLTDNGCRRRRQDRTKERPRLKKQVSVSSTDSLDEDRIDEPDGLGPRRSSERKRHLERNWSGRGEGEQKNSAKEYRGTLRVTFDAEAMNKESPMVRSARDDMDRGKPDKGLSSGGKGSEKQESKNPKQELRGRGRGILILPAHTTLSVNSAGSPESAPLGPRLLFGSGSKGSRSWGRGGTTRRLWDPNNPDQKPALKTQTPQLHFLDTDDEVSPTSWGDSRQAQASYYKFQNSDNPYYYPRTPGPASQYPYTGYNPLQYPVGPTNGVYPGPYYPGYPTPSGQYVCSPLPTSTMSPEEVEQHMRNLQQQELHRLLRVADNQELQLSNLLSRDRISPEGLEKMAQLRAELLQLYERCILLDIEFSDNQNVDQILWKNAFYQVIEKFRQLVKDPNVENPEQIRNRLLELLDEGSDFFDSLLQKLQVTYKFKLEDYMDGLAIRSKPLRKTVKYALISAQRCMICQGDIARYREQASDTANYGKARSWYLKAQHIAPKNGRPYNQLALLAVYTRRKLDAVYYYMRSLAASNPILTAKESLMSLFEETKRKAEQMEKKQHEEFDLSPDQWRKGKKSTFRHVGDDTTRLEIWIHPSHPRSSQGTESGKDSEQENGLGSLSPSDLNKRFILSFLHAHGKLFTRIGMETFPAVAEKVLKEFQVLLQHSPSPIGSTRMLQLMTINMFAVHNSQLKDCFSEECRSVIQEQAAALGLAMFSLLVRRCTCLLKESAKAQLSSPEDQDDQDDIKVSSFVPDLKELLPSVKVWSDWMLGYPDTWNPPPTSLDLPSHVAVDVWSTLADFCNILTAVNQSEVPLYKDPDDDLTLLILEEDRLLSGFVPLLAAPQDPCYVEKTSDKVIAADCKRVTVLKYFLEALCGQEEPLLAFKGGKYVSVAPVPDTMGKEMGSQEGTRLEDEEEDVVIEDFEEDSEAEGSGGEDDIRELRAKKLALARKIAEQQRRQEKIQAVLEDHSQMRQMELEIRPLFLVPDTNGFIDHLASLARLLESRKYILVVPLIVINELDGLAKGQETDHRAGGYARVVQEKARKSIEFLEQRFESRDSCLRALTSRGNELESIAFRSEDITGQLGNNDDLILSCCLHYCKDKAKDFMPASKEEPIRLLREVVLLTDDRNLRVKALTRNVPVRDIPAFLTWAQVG
UniProt Q13242, sequence (Q13242 whole entry, looked up): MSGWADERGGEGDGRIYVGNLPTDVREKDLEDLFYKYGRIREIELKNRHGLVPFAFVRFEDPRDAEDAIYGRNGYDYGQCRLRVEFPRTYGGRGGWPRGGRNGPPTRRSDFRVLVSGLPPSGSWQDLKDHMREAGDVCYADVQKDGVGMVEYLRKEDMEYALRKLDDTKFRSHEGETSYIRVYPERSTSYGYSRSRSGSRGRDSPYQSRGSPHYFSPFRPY
UniProt Q9H2D1, sequence (Q9H2D1 whole entry, looked up): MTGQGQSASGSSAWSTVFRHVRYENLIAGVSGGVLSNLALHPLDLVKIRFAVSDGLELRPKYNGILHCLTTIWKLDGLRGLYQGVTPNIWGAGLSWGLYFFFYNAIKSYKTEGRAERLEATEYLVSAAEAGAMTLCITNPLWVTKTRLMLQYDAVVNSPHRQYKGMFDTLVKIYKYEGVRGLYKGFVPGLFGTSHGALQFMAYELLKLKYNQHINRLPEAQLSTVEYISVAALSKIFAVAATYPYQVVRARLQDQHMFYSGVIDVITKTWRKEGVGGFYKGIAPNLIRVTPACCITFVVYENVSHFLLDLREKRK

Row | Target | log2 fold change [1] | log2 fold change [2] | log2 fold change [3] | log2 fold change [4] | log2 fold change [5] | log2 fold change [6] | log2 fold change [7] | log2 fold change [8] | log2 fold change [9] | log2 fold change [10] | log2 fold change [11] | log2 fold change [12] | log2 fold change [13] | log2 fold change [14] | log2 fold change [15] | log2 fold change [16] | log2 fold change [17] | log2 fold change [18] | log2 fold change [19] | log2 fold change [20]
1 | SHC1 isoform 6 (UniProt P29353) | 0.053 | -0.007 | -0.02 | -0.041 | -0.007 | -0.016 | -0.006 | -0.004 | 0.002 | -0.008 | 0.028 | 0.003 | 0.008 | -0.027 | 0.01 | -0.035 | 0.635 (active) | -0.163 | -0.007 | 0.017
2 | SMIM1 (UniProt B2RUZ4) | 0.018 | 0.005 | 0.054 | 0.036 | 0.081 | -0.132 |  | -0.042 | -0.021 | 0.058 |  | 0.013 | 0.002 | -0.108 | 0.026 | -0.096 | -0.036 | -0.222 |  | 0.088
3 | SLC25A32 (UniProt Q9H2D1) | 0.029 | 0.005 | 0.006 | -0.017 | -0.017 | -0.03 | -0.031 | 0.048 | -0.021 | -0.007 | 0.053 | 0.01 | -0.012 | -0.013 | 0.002 | -0.045 | -0.129 | 0.054 | 0.029 | 0.007
4 | SMG1 (UniProt Q96Q15) | 0.041 | 0.017 | 0.044 | -0.019 | -0.003 | 0.005 | 0.027 | 0.023 | 0.017 | 0.007 | 0.059 | 0.031 | 0.08 | 0.017 | -0.027 | -0.026 | 0.003 | -0.072 | 0.039 | 0.032
5 | SQLE (UniProt Q14534) | 0.028 | 0.051 | 0.081 | -0.047 | 0 | -0.02 | -0.006 | 0.039 | -0.06 | -0.027 | 0.036 | -0.01 | 0.103 | 0.051 | 0.073 | -0.063 | -0.06 | -0.02 | 0.077 | 0.065
6 | SPPL2A (UniProt Q8TCT8) | -0.081 | 0.154 | -0.152 | -0.219 | 0.004 |  |  | 0.138 | 0.091 | -0.008 | 0.312 | 0.023 | 0.077 | -0.016 | 0.011 | -0.062 | -0.196 | 0.202 |  | -0.029
7 | SMYD3 (UniProt Q9H7B4) | -0.009 | -0.002 | 0.032 | -0.012 | 0.034 | -0.037 | -0.028 | 0.038 | 0.036 | -0.027 | 0.036 | 0.013 | 0.017 | -0.137 | -0.051 | -0.02 |  |  | 0.045 | -0.005
8 | SMG6 (UniProt Q86US8) | 0.071 | -0.061 | 0.034 | -0.016 | 0.012 | 0.074 | 0.006 | 0.004 | 0.047 | 0.059 | 0.12 | -0.006 | 0.014 | -0.139 | -0.031 | 0.038 | -0.16 | 0.141 | 0.036 | 0.098
9 | SRSF9 (UniProt Q13242) | -0.009 | -0.009 | 0.001 | -0.031 | -0.031 | -0.019 | -0.089 | 0.047 | -0.028 | -0.007 | -0.104 | 0.009 | 0.049 | -0.05 | -0.029 | 0.03 | -0.006 | -0.029 | -0.021 | -0.064
10 | SOX5 (UniProt P35711) | -0.064 | 0.14 | -0.049 | 0.02 | 0.091 |  | 0.053 | 0.036 | 0.088 | -0.105 | 0.141 | 0.175 | 0.048 | 0.176 | -0.034 | 0.049 | -0.043 | -0.043 | 0.076 | -0.131
11 | SRGN (UniProt P10124) | 0.109 | 0.084 | 0.001 | -0.159 | -0.018 |  | -0.079 | 0.104 | -0.064 | -0.064 | 0.177 | 0.093 | -0.033 | 0.059 | -0.086 | -0.005 | -0.022 | 0.101 | 0.043 | 0.069
12 | SLC30A6 isoform 2 (UniProt Q6NXT4) | 0.052 | -0.019 | -0.013 | -0.016 | -0.023 | 0.047 |  | -0.022 | 0.053 | 0.011 | -0.098 | 0.018 | 0.146 | 0.105 | 0.001 | -0.03 | -0.127 | 0.063 |  | -0.004
13 | SRC isoform 2 (UniProt P12931) |  | -0.061 | -0.035 | 0.075 | 0.052 |  | 0.07 |  | 0.042 | 0 |  | 0.166 | 0.133 | 0.045 | -0.039 | -0.024 | 0.184 | -0.121 |  | 
14 | SIN3B (UniProt O75182) |  |  |  |  |  | 0.19 |  | 1.04 |  |  | -0.042 |  |  | -0.092 |  |  | -0.061 | 0.267 |  | -0.099
15 | SLC40A1 (UniProt Q9NP59) |  | -0.028 | -0.037 | -0.096 | 0.042 | -0.017 | 0.049 | -0.034 | 0.041 | -0.055 | 0.01 | -0.037 |  | 0.123 | 0.037 | -0.106 | -0.491 (active) | 0.067 | 0 | 0.026
16 | SNRPD2 (UniProt K7EJB5) |  | -0.004 | 0.142 | -0.075 | 0.014 | 0.052 | -0.022 | -0.011 | 0.069 | -0.01 | 0.061 | -0.029 |  | -0.085 | 0.026 | 0.112 |  |  | -0.049 | 0.112
17 | SNAP23 isoform 2 (UniProt O00161) |  | -0.045 | -0.071 | 0.095 | -0.029 | 0.306 |  |  | 0.027 | 0.028 | 0.172 | 0.09 |  | 0.052 | 0.003 | -0.029 | 0.123 | -0.061 |  | 
